# Values without a mark were called inactive.
# System: Falciformispora senegalensis CBS197.79
# Assay: growth relative to untreated control; higher = less inhibition, active = 20 or less
# Conditions: 25 µM
# In short: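 In 96-well plates, suspended hyphal fragments of M. mycetomatis MM55 or F. senegalensis CBS197.79 were exposed to compound at 100 or 25 µM for 7 days at 37 °C. The suspension medium was colourless RPMI 1640 with L-glutamine and MOPS, adjusted to 68–72% transmission at 660 nm. Viability was measured with MTS (2 h, 490 nm) or resazurin (600 nm). Growth means metabolic activity compared with the untreated growth control after blank correction of both with medium plus dye.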
row,SMILES,growth
1,CCC1=C(c2ccc(C)cc2)S(=O)(=O)N=C1N1CCC(C(=O)NCCN2CCCCC2C)CC1 (stereo unspecified),86.3%
2,CCOc1ccc(-c2nc(NC(=O)Cc3cccc(OC)c3)sc2C)cc1,93.7%
3,O=C1NCN(c2ccccc2)C12CCN(CCCC(c1ccc(F)cc1)c1ccc(F)cc1)CC2,3.66% (active)
4,O=C(Nc1cccc(-c2n[nH]c3ccc(-c4n[nH]c(C5CCCN5)n4)cc23)c1)C1CC1 (stereo unspecified),102%
5,CCSC1CCCCC1NCCn1c(=O)oc2cccnc21 (stereo unspecified),91.3%
6,C[C@@H](c1nc(-c2ccc(C#N)cc2)cs1)[C@](O)(Cn1cncn1)c1ccc(F)cc1F,49.9%
7,O=C(NC1CCNCC1)c1ccc(Nc2nccc(-c3ccc(Cl)cc3)n2)cc1,98%
8,CCOc1cc([C@@H](CS(C)(=O)=O)N2C(=O)c3cccc(NC(C)=O)c3C2=O)ccc1OC,99.4%
9,Cc1nc2ccccn2c1C1(O)C(=O)Nc2c(Cl)cc(Cl)cc21 (stereo unspecified),101%
10,Cn1cnc2c(F)c(Nc3ccc(Br)cc3Cl)c(C(=O)NOCCO)cc21,96.9%

# Same assay, conditions: 100 µM
row,SMILES,growth
1,CCS(=O)(=O)N1CC(CC#N)(n2cc(-c3ncnc4[nH]ccc34)cn2)C1,104%
2,C[C@H](NC(=O)c1cc2nc(C(F)(F)F)ccc2[nH]1)c1ccccc1,95.9%
3,N#Cc1ccc(-c2n[nH]c3ccc(-c4n[nH]c(CC(F)(F)F)n4)cc23)cc1,98.3%
4,FC(F)(F)c1ccc(CNc2ccc(Cc3c[nH]c4ncc(Cl)cc34)cn2)cn1,106%
5,Cc1cc2c(cc1Cl)N(C(=O)Nc1cc(F)cc(-c3cncnc3)c1)CC2,101%
6,C=CC(=O)Nc1cc(Nc2nccc(-c3cn(C)c4ccccc34)n2)c(OC)cc1N(C)CCN(C)C,12.6% (active)
7,O=C(c1ccc(Nc2nccc(-c3ccc(Cl)cc3)n2)cc1)N1CC[C@@H](CO)C1,89.6%
8,O=C(O)c1ccc2c(c1)nc(Nc1cccc(Cl)c1)c1ccncc12,97.3%
9,CCN1CCC(c2cc(C)c3nc(-c4cc5c(C)nc(C)cn5n4)cc(=O)n3c2)CC1,107%
10,CC(C)(C)NCc1cc(Nc2ccnc3cc(Cl)ccc23)c2c(c1O)CCCC2,101%
11,CN(C)CCOc1ccc2nc(-c3cccc(OCc4ccccc4)c3)[nH]c2c1C#N,11.4% (active)
12,Cc1cc(C)c(Nc2ccnc(Nc3ccc(C#N)cc3)n2)c(C)c1,99.4%
13,CC(C)Nc1cc2c(cn1)nc(Nc1cc(Cl)cc(C#N)c1)n2C1CCNCC1,106%
14,CNC(=O)c1cc(Oc2ccc(NC(=O)Nc3ccc(Cl)c(C(F)(F)F)c3)c(F)c2)ccn1,101%
15,COc1ccc(-n2nc(C)c3c2NC(=O)CC3c2ccccc2OCc2ccc(F)cc2)cc1 (stereo unspecified),77.9%
16,CCC(C)n1ncn(-c2ccc(N3CCN(c4ccc(OCC5COC(Cn6cncn6)(c6ccc(Cl)cc6Cl)O5)cc4)CC3)cc2)c1=O (stereo unspecified),81.1%
17,CN(c1ncc2nc(Nc3cc(Cl)cc(C(F)(F)F)c3)n(C3CCNCC3)c2n1)C1CC1,12.3% (active)
18,COc1ccc(CCNc2nccc(-c3cc(Cl)cc(C(F)(F)F)c3)n2)cc1,94.6%
19,Cc1cc(C(=O)N2CCOc3c(cc(-c4csc5ccccc45)cc3OCCc3ccccn3)C2)n(C)n1,91.1%
20,FC(F)(F)c1cc(Cl)cc(Nc2nc3cnc(NC4CCOCC4)nc3n2C2CCNCC2)c1,79.8%
21,CN(C)C1CC(NC(=O)c2ccc(Nc3nccc(-c4ccc(Cl)c(C(F)(F)F)c4)n3)cc2)C1 (stereo unspecified),102%
22,CCN(CC)CCNC(=O)c1ccc(NC(=O)c2cc3c(C)nn(-c4ccc(Cl)cc4)c3s2)cc1,61.2%
23,OCCN1CCN(CCCN2c3ccccc3Sc3ccc(C(F)(F)F)cc32)CC1,8.28% (active)
24,O=C1CN(C(=O)CCC2CCCC2)C(c2ccc(F)cc2)c2cc(Cl)ccc2N1 (stereo unspecified),74.3%
25,CC(C)(C)c1nc(-c2cccc(NS(=O)(=O)c3c(F)cccc3F)c2F)c(-c2ccnc(N)n2)s1,104%
26,CN[C@@H]1[C@H](O)[C@H](NC)[C@H]2O[C@@]3(O)C(=O)C[C@@H](C)O[C@H]3O[C@@H]2[C@H]1O,102%
